Laboratory results reported in the supplement of paper PMC6992640.
± gives the standard deviation of the averaged measurements.

Experiments:
Assay in all cases: cell viability (% of vehicle); higher = less cytotoxic
HCI01 [1] = cells of a triple-negative basal-like breast cancer xenograft; conditions: 1 µM; 72 h
UCD52 [2] = cells of a triple-negative basal-like breast cancer xenograft; conditions: 1 µM; 72 h
WHIM2 [3] = cells of a triple-negative basal-like breast cancer xenograft; conditions: 1 µM; 72 h
WHIM30 [4] = cells of a triple-negative basal-like breast cancer xenograft; conditions: 1 µM; 72 h
HCI01 [5] = conditions: 10 µM; 72 h
HCI03 = cells of an ER-positive luminal breast cancer xenograft; conditions: 10 µM; 72 h
HCI09 = cells of a triple-negative luminal androgen receptor type breast cancer xenograft; conditions: 10 µM; 72 h
HCI11 = cells of an ER-positive luminal breast cancer xenograft; conditions: 10 µM; 72 h
HCI13 = cells of an ER-positive luminal breast cancer xenograft; conditions: 10 µM; 72 h
HCI16 = cells of a triple-negative basal-like breast cancer xenograft; conditions: 10 µM; 72 h
UCD52 [6] = conditions: 10 µM; 72 h
WHIM2 [7] = conditions: 10 µM; 72 h
WHIM30 [8] = conditions: 10 µM; 72 h

Compound	cell viability (HCI01 [1])	cell viability (UCD52 [2])	cell viability (WHIM2 [3])	cell viability (WHIM30 [4])	cell viability (HCI01 [5])	cell viability (HCI03)	cell viability (HCI09)	cell viability (HCI11)	cell viability (HCI13)	cell viability (HCI16)	cell viability (UCD52 [6])	cell viability (WHIM2 [7])	cell viability (WHIM30 [8])
CCc1oc2ccccc2c1C(=O)c1cc(Br)c(O)c(Br)c1 [Benzbromarone]	88.4	92.9	102	88.3	65.9 ± 49	103	33.8 ± 25	98	128 ± 29	97	76 ± 7.4	40.1 ± 12	95.1 ± 20
CC1=C(C(=O)OC(C)C)C(c2cccc([N+](=O)[O-])c2)C(C(=O)OC2CN(C(c3ccccc3)c3ccccc3)C2)=C(N)N1 (stereo not given) [Azelnidipine]	93.6	73.5	85.9	88.3	33.6 ± 1.3	59	21.5 ± 0.58	80.4	41.6 ± 5.9	62	93.5 ± 6.1	61.3 ± 19	57.7 ± 26
C#Cc1cccc(Nc2ncnc3cc(OCCOC)c(OCCOC)cc23)c1.Cl [Erlotinib Hydrochloride]	63.1	68.3	50.1	80.5	75.1 ± 35	50	59 ± 12	104	69.8 ± 5.8	100	52.4 ± 1.8	48 ± 8.3	84.5 ± 5.2
Nc1ccc2cc3ccc([NH3+])cc3nc2c1.Nc1ccc2cc3ccc([NH3+])cc3nc2c1.O=S(=O)([O-])[O-] [Proflavine Hemisulfate]	91.4	139	51.3	58.8	82.6 ± 55	144	23.3 ± 3.6	41.6	–	165	54.6 ± 16	50.3 ± 13	85.2 ± 2.2
Nc1ncn(C2OC(CO)C(O)C2O)c(=O)n1 (stereo not given) [5-Azacytidine]	91.5	70.1	91.3	93.9	59.1 ± 13	85	27.2 ± 6.3	170	53.1 ± 9.2	103	53.4 ± 3.7	35.1 ± 14	198 ± 19
Cn1cnc2c(F)c(Nc3ccc(Br)cc3F)c(C(=O)NOCCO)cc21	71.6	59.9	80.7	69.9	84.1 ± 12	90.7	65.6 ± 13	76.4	70.9 ± 7.1	79.6	59.8 ± 8.5	55.2 ± 20	106 ± 14
CO[C@@]12[C@H](COC(N)=O)C3=C(C(=O)C(C)=C(N)C3=O)N1C[C@@H]1N[C@@H]12 [Mitomycin C]	59.3	88.3	75.4	66.9	46.7 ± 2.1	56.9	35.4 ± 3.3	64.6	45 ± 3.3	61.4	32.3 ± 0.47	47.3 ± 5.7	57.77 ± 0.16
COc1cccc2c1C(=O)c1c(O)c3c(c(O)c1C2=O)CC(O)(C(=O)CO)CC3OC1CC(N)C(O)C(C)O1.Cl (stereo not given) [Doxorubicin (Adriamycin) HCl]	93.6	38.7	26.8	45.9	70.4 ± 23	196	29.7 ± 8.2	41.4	–	66.1	33.1 ± 1.4	35.6 ± 6.6	77 ± 21
O=C(c1ccc(F)c(F)c1Nc1ccc(I)cc1F)N1CC(O)(C2CCCCN2)C1 (stereo not given) [Cobimetinib]	74.9	52.9	58.8	59.8	76.8 ± 21	80.6	64.7 ± 24	82.8	74.8 ± 0.28	63.2	42.65 ± 0.23	48.9 ± 3.3	78.2 ± 2.8
COc1cc2nccc(Oc3ccc(NC(=O)C4(C(=O)Nc5ccc(F)cc5)CC4)cc3)c2cc1OC.O=C(O)CC(O)C(=O)O [Cabozantinib malate (XL184)]	92.9	93.9	90.8	84.4	88.7 ± 13	45.4	58.2 ± 4.8	44	85.1 ± 15	63.4	34.5 ± 3.2	105 ± 6.6	56 ± 1.8
CCOc1cc2ncc(C#N)c(Nc3ccc(F)c(Cl)c3)c2cc1NC(=O)C=CCN(C)C [Pelitinib (EKB-569)]	98.5	27	31.4	46.1	30.5 ± 8.4	60.7	21.7 ± 4.1	37.7	34.2 ± 0.47	37.9	32.5 ± 1.5	31.1 ± 17	57.6 ± 12
C=C1C(=CC=C2CCCC3(C)C2CCC3C(C)C=CC(C)C(C)C)CC(O)CC1O (stereo not given) [Doxercalciferol]	75.3	63.6	61.8	93.1	39.4 ± 14	137	26.4 ± 8.6	75.3	52.8 ± 3	106	54.8 ± 6.5	50.8 ± 12	180 ± 17
CO[C@H]1C[C@@H]2CC[C@@H](C)[C@@](O)(O2)C(=O)C(=O)N2CCCC[C@H]2C(=O)O[C@H]([C@H](C)C[C@@H]2CC[C@@H](OC(=O)C(C)(CO)CO)[C@H](OC)C2)CC(=O)[C@H](C)/C=C(\C)[C@@H](O)[C@@H](OC)C(=O)[C@H](C)C[C@H](C)/C=C/C=C/C=C/1C [Temsirolimus]	76.2	55.1	80	74.2	31.8 ± 1.4	57.5	26.7 ± 8.6	54.3	24.6 ± 11	45.2	23.1 ± 2.3	42.4 ± 15	30.5 ± 1.6
COc1cc2c(Oc3ccc(NC(=O)C4(C(=O)Nc5ccc(F)cc5)CC4)cc3F)ccnc2cc1OCCCN1CCOCC1	89.1	48.2	71.2	70.2	35.4 ± 4.4	55	65.7 ± 32	52.7	60.2 ± 6.2	48	28 ± 2.1	50.1 ± 11	64.8 ± 15
CC(C)N=c1cc2n(-c3ccc(Cl)cc3)c3ccccc3nc-2cc1Nc1ccc(Cl)cc1 [Clofazimine]	88.1	84.9	90.3	80.2	54.8 ± 28	83.9	38.8 ± 13	88.8	43.6 ± 9.1	77.6	44.2 ± 1.7	53.1 ± 15	68.8 ± 6.1
CN(C)c1ccc(O)c2c1CC1CC3C(N(C)C)C(=O)C(C(N)=O)=C(O)C3(O)C(=O)C1=C2O.Cl (stereo not given) [Minocycline HCl]	103	100	91.2	102	68.2 ± 8.5	59.2	55.8 ± 58	52.6	78.7 ± 12	96.5	70.7 ± 4.3	82.8 ± 14	81.8 ± 11
COC(=O)NC(C(=O)NC(Cc1ccccc1)C(O)CN(Cc1ccc(-c2ccccn2)cc1)NC(=O)C(NC(=O)OC)C(C)(C)C)C(C)(C)C (stereo not given) [Atazanavir]	92.8	80.2	91.7	84.6	88.35 ± 0.71	80	57.5 ± 2	74.5	81.7 ± 5.1	151	51.6 ± 3.1	73.7 ± 1.3	82.1 ± 5.5
CNC(=O)c1cc(Oc2ccc(NC(=O)Nc3ccc(Cl)c(C(F)(F)F)c3)c(F)c2)ccn1.Cl [Regorafenib hydrochloride]	104	71.5	104	98.7	56.2 ± 0.73	114	82.2 ± 10	65.5	36.7 ± 1.2	62.7	93.8 ± 11	97.7 ± 4.6	60.6 ± 32
CN(C)c1ccc(C(=C2C=CC(=[N+](C)C)C=C2)c2ccc(N(C)C)cc2)cc1.[Cl-] [Crystal Violet]	74.7	61.1	51.2	40.8	28.8 ± 4.1	48.9	26.9 ± 4.8	28.1	24.73 ± 0.16	56.7	29.6 ± 3.3	46.7 ± 15	36.8 ± 2.2
COc1cc(Nc2c(C#N)cnc3cc(OCCCN4CCN(C)CC4)c(OC)cc23)c(Cl)cc1Cl [Bosutinib (SKI-606)]	61.1	30.4	55.4	68.4	48.4 ± 2.7	48	53.7 ± 33	101	71.4 ± 48	55.8	37.1 ± 4.8	36.7 ± 13	52.1 ± 9.3
CCOC(=O)C1=C(COCCN)NC(C)=C(C(=O)OC)C1c1ccccc1Cl (stereo not given) [Amlodipine]	103	93.7	101	90.2	70.6 ± 31	86.4	50.5 ± 42	100	32.2 ± 4.1	69.9	27.6 ± 4	31.9 ± 10	73.4 ± 12
CCCCCCCCc1ccc(CCC(N)(CO)CO)cc1.Cl [Fingolimod (FTY720)]	97.7	87.9	92.2	84.3	28.9 ± 5.8	53.9	18.8 ± 3.1	33.8	52.3 ± 9.9	49.1	25.6 ± 1.3	77.9 ± 3.2	82.5 ± 15
CCC(NC(=O)C(C)NC)C(=O)N1CC(O)CC1Cc1c(-c2[nH]c3cc(F)ccc3c2CC2CC(O)CN2C(=O)C(CC)NC(=O)C(C)NC)[nH]c2cc(F)ccc12 (stereo not given)	82.8	68.5	36.3	56.6	133 ± 5.6	99.5	146 ± 36	128	–	115	93.8 ± 8.2	114.1 ± 0.19	149 ± 20
CC(C)CC(NC(=O)CNC(=O)c1cc(Cl)ccc1Cl)B(O)O (stereo not given)	51.7	24.9	130	23.1	53.4 ± 8.3	116	14.9 ± 0.73	174	33.1 ± 5.4	84.6	58.8 ± 3.8	34.22 ± 0.066	80.3 ± 24
C=C1C(=CC=C2CCCC3(C)C2CCC3C(C)CCCC(C)(C)O)CC(O)CC1O (stereo not given) [Calcitriol]	70.8	50.1	46.8	92.9	27.6 ± 12	119	27 ± 5.2	73.4	66.4 ± 6.8	107	55.7 ± 0.62	39.3 ± 9.2	137 ± 14
COC(=O)C1=C(C)NC(C)=C(C(=O)OCCN(C)Cc2ccccc2)C1c1cccc([N+](=O)[O-])c1.Cl (stereo not given) [Nicardipine HCl]	108	94.4	93.5	100	66 ± 2.2	99.9	35.5 ± 4.3	65.4	55.4 ± 8.6	126	55.37 ± 0.27	48.8 ± 8.4	80 ± 5.5
